Common to all, as to assay: PBM; 200 nM protein, PBS
Conditions in all cases: dsDNA, one strand shown

For test [1], the target named is HESX1 (Homo sapiens, UniProt Q9UBX0 95-180, R165K).
Test [2] concerns the target HESX1 (Homo sapiens, UniProt Q9UBX0 95-180).
Test [3] concerns the target MSX2 (Homo sapiens, UniProt P35548 130-214, R199I).
For test [4], the target named is ALX1 (Homo sapiens, UniProt Q15699 118-204, L144V).
Test [5] addresses ALX1 (Homo sapiens, UniProt Q15699 118-204, L144R).
For test [6], the target named is MSX2 (Homo sapiens, UniProt P35548 130-214).
Sequence of MSX2 (Homo sapiens, UniProt P35548 130-214) (P35548 130-214): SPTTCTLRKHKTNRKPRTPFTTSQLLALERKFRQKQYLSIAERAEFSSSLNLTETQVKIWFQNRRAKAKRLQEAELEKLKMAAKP
For test [7], the target named is HESX1 (Homo sapiens, UniProt Q9UBX0 95-180, R109Q).
Sequence of HESX1 (Homo sapiens, UniProt Q9UBX0 95-180, R109Q) (Q9UBX0 95-180 R109Q): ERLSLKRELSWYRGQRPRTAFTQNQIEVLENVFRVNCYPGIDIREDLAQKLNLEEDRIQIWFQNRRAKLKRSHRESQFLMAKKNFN
Test [8] deals with PROP1 (Homo sapiens, UniProt O75360 56-141, R99H).
Sequence of PROP1 (Homo sapiens, UniProt O75360 56-141, R99H) (O75360 56-141 R99H): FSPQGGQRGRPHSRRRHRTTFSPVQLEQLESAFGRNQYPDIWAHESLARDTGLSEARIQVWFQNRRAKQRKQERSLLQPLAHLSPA
In test [9] the target is HESX1 (Homo sapiens, UniProt Q9UBX0 95-180, P111T).
Sequence of HESX1 (Homo sapiens, UniProt Q9UBX0 95-180, P111T) (Q9UBX0 95-180 P111T): as the sequence (Q9UBX0 95-180 R109Q) above, with Q15R, P17T counted along it
The target of test [10] is MSX2 (Homo sapiens, UniProt P35548 130-214, F161Y).
Sequence of MSX2 (Homo sapiens, UniProt P35548 130-214, F161Y) (P35548 130-214 F161Y): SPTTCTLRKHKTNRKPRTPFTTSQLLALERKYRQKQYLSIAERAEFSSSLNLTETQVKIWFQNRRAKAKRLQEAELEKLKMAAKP
Test [11] has as its target HESX1 (Homo sapiens, UniProt Q9UBX0 95-180, F115L).
Test [12] addresses ALX1 (Homo sapiens, UniProt Q15699 118-204).
Test [13] concerns the target ALX3 (Homo sapiens, UniProt O95076 139-225, N203Q).
The target in test [14] is ALX3 (Homo sapiens, UniProt O95076 139-225).
Sequence of ALX3 (Homo sapiens, UniProt O95076 139-225) (O95076 139-225): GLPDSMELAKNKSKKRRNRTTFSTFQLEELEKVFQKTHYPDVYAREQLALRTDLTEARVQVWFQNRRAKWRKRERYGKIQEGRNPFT
Test [15] addresses ALX3 (Homo sapiens, UniProt O95076 139-225, L168Q).
The target in test [16] is ALX3 (Homo sapiens, UniProt O95076 139-225, L168V).
Sequence of ALX3 (Homo sapiens, UniProt O95076 139-225, L168V) (O95076 139-225 L168V): as the sequence (O95076 139-225) above, with L30V counted along it
The target of test [17] is ALX3 (Homo sapiens, UniProt O95076 139-225, N203S).
Sequence of ALX3 (Homo sapiens, UniProt O95076 139-225, N203S) (O95076 139-225 N203S): as the sequence (O95076 139-225) above, with N65S counted along it
For test [18], the target named is VAX1 (Homo sapiens, UniProt Q5SQQ9 86-172).
Sequence of VAX1 (Homo sapiens, UniProt Q5SQQ9 86-172) (Q5SQQ9 86-172): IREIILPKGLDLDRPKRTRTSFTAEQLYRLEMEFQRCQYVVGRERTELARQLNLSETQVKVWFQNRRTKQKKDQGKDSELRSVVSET
The target in test [19] is VAX1 (Homo sapiens, UniProt Q5SQQ9 86-172, T142I).
Sequence of VAX1 (Homo sapiens, UniProt Q5SQQ9 86-172, T142I) (Q5SQQ9 86-172 T142I): as the sequence (Q5SQQ9 86-172) above, with T57I counted along it
Test [20] addresses VAX1 (Homo sapiens, UniProt Q5SQQ9 86-172, K157R).
Test [21] deals with PROP1 (Homo sapiens, UniProt O75360 56-141).
Sequence of PROP1 (Homo sapiens, UniProt O75360 56-141) (O75360 56-141): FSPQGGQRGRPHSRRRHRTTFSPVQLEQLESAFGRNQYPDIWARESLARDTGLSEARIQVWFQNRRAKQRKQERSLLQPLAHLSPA
In test [22] the target is PROP1 (Homo sapiens, UniProt O75360 56-141, F88S).
Sequence of PROP1 (Homo sapiens, UniProt O75360 56-141, F88S) (O75360 56-141 F88S): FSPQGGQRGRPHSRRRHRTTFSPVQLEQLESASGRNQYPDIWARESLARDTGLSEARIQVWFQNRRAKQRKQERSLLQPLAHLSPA

Experimental findings from paper PMC11006913 are described below.

Sequence of HESX1 (Homo sapiens, UniProt Q9UBX0 95-180) (Q9UBX0 95-180): as the sequence (Q9UBX0 95-180 R109Q) above, with Q15R counted along it
Sequence of HESX1 (Homo sapiens, UniProt Q9UBX0 95-180, F115L) (Q9UBX0 95-180 F115L): as the sequence (Q9UBX0 95-180 R109Q) above, with Q15R, F21L counted along it
Sequence of HESX1 (Homo sapiens, UniProt Q9UBX0 95-180, R165K) (Q9UBX0 95-180 R165K): as the sequence (Q9UBX0 95-180 R109Q) above, with Q15R, R71K counted along it
Sequence of ALX3 (Homo sapiens, UniProt O95076 139-225, N203Q) (O95076 139-225 N203Q): as the sequence (O95076 139-225) above, with N65Q counted along it
Sequence of ALX1 (Homo sapiens, UniProt Q15699 118-204) (Q15699 118-204): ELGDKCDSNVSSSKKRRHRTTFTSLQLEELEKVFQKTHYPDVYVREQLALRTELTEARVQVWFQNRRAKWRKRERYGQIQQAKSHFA
Sequence of ALX1 (Homo sapiens, UniProt Q15699 118-204, L144V) (Q15699 118-204 L144V): as the sequence (Q15699 118-204) above, with L27V counted along it
Sequence of ALX3 (Homo sapiens, UniProt O95076 139-225, L168Q) (O95076 139-225 L168Q): as the sequence (O95076 139-225) above, with L30Q counted along it
Sequence of ALX1 (Homo sapiens, UniProt Q15699 118-204, L144R) (Q15699 118-204 L144R): as the sequence (Q15699 118-204) above, with L27R counted along it
Sequence of VAX1 (Homo sapiens, UniProt Q5SQQ9 86-172, K157R) (Q5SQQ9 86-172 K157R): as the sequence (Q5SQQ9 86-172) above, with K72R counted along it
Sequence of MSX2 (Homo sapiens, UniProt P35548 130-214, R199I) (P35548 130-214 R199I): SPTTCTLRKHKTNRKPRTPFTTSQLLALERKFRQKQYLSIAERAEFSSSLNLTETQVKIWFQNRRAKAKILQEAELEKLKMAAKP

For AGTAATTG, the binding signal with HESX1 [1] is 11.8 upbm affinity estimate (log intensity, higher = more binding, comparable within an allelic series); with HESX1 [2] it was 12 upbm affinity estimate (log intensity, higher = more binding, comparable within an allelic series); in the test with MSX2 [3], 12.5 upbm affinity estimate (log intensity, higher = more binding, comparable within an allelic series); in the test with ALX1 [4] it was 11.4 upbm affinity estimate (log intensity, higher = more binding, comparable within an allelic series); with ALX1 [5] it was 10.9 upbm affinity estimate (log intensity, higher = more binding, comparable within an allelic series); with MSX2 [6], 13.7 upbm affinity estimate (log intensity, higher = more binding, comparable within an allelic series). Further, the binding signal with HESX1 [7] was 8.47 upbm affinity estimate (log intensity, higher = more binding, comparable within an allelic series); with PROP1 [8] it was 11 upbm affinity estimate (log intensity, higher = more binding, comparable within an allelic series); with HESX1 [9], 10.3 upbm affinity estimate (log intensity, higher = more binding, comparable within an allelic series); with MSX2 [10] it was 13.4 upbm affinity estimate (log intensity, higher = more binding, comparable within an allelic series); with HESX1 [11], 7.48 upbm affinity estimate (log intensity, higher = more binding, comparable within an allelic series); in the test with ALX1 [12] it was 12 upbm affinity estimate (log intensity, higher = more binding, comparable within an allelic series).
In the case of CTAGGGCC, the binding signal was 6.49 upbm affinity estimate (log intensity, higher = more binding, comparable within an allelic series) in the test with HESX1 [1]; 6.45 upbm affinity estimate (log intensity, higher = more binding, comparable within an allelic series) in the test with HESX1 [2]; 7.79 upbm affinity estimate (log intensity, higher = more binding, comparable within an allelic series) with ALX3 [13]; 7.79 upbm affinity estimate (log intensity, higher = more binding, comparable within an allelic series) with ALX3 [14]; 6.47 upbm affinity estimate (log intensity, higher = more binding, comparable within an allelic series) in the test with HESX1 [7]; 7.79 upbm affinity estimate (log intensity, higher = more binding, comparable within an allelic series) with ALX3 [15]. Also, the binding signal with HESX1 [9] is 6.36 upbm affinity estimate (log intensity, higher = more binding, comparable within an allelic series); with ALX3 [16], 7.77 upbm affinity estimate (log intensity, higher = more binding, comparable within an allelic series); with HESX1 [11], 6.42 upbm affinity estimate (log intensity, higher = more binding, comparable within an allelic series); in the test with ALX3 [17], 7.79 upbm affinity estimate (log intensity, higher = more binding, comparable within an allelic series).
For CTGGGCTC, the binding signal was 6.43 upbm affinity estimate (log intensity, higher = more binding, comparable within an allelic series) with HESX1 [1]; 6.41 upbm affinity estimate (log intensity, higher = more binding, comparable within an allelic series) with HESX1 [2]; 6.37 upbm affinity estimate (log intensity, higher = more binding, comparable within an allelic series) with ALX1 [4]; 6.38 upbm affinity estimate (log intensity, higher = more binding, comparable within an allelic series) in the test with ALX1 [5]; 6.43 upbm affinity estimate (log intensity, higher = more binding, comparable within an allelic series) with HESX1 [7]; 6.51 upbm affinity estimate (log intensity, higher = more binding, comparable within an allelic series) with HESX1 [9]. Also, the binding signal was 6.39 upbm affinity estimate (log intensity, higher = more binding, comparable within an allelic series) in the test with HESX1 [11] and 6.38 upbm affinity estimate (log intensity, higher = more binding, comparable within an allelic series) with ALX1 [12].
With CACGGCGC, the binding signal in the test with HESX1 [1] was 6.6 upbm affinity estimate (log intensity, higher = more binding, comparable within an allelic series); with HESX1 [2] it was 6.29 upbm affinity estimate (log intensity, higher = more binding, comparable within an allelic series); in the test with HESX1 [7], 6.5 upbm affinity estimate (log intensity, higher = more binding, comparable within an allelic series); with VAX1 [18], 7.16 upbm affinity estimate (log intensity, higher = more binding, comparable within an allelic series); with HESX1 [9] it was 6.54 upbm affinity estimate (log intensity, higher = more binding, comparable within an allelic series); in the test with HESX1 [11] it was 6.57 upbm affinity estimate (log intensity, higher = more binding, comparable within an allelic series). In addition, the binding signal was 7.21 upbm affinity estimate (log intensity, higher = more binding, comparable within an allelic series) with VAX1 [19] and 7.23 upbm affinity estimate (log intensity, higher = more binding, comparable within an allelic series) in the test with VAX1 [20].
As for AGATTGGG, the binding signal with HESX1 [1] was 7.4 upbm affinity estimate (log intensity, higher = more binding, comparable within an allelic series); with HESX1 [2], 7.61 upbm affinity estimate (log intensity, higher = more binding, comparable within an allelic series); in the test with HESX1 [7] it was 7.3 upbm affinity estimate (log intensity, higher = more binding, comparable within an allelic series); in the test with HESX1 [9], 7.23 upbm affinity estimate (log intensity, higher = more binding, comparable within an allelic series).
In the case of AGCCCGCG, the binding signal is 6.57 upbm affinity estimate (log intensity, higher = more binding, comparable within an allelic series) in the test with HESX1 [1]; 6.54 upbm affinity estimate (log intensity, higher = more binding, comparable within an allelic series) in the test with HESX1 [2]; 6.6 upbm affinity estimate (log intensity, higher = more binding, comparable within an allelic series) with HESX1 [7]; 6.57 upbm affinity estimate (log intensity, higher = more binding, comparable within an allelic series) with HESX1 [9]; 6.48 upbm affinity estimate (log intensity, higher = more binding, comparable within an allelic series) with HESX1 [11].
In the case of CACCCCCC, the binding signal in the test with HESX1 [1] was 6.39 upbm affinity estimate (log intensity, higher = more binding, comparable within an allelic series); with HESX1 [2], 6.4 upbm affinity estimate (log intensity, higher = more binding, comparable within an allelic series); in the test with ALX3 [13], 7.67 upbm affinity estimate (log intensity, higher = more binding, comparable within an allelic series); in the test with ALX3 [14], 7.7 upbm affinity estimate (log intensity, higher = more binding, comparable within an allelic series); with PROP1 [21], 6.46 upbm affinity estimate (log intensity, higher = more binding, comparable within an allelic series); with HESX1 [7] it was 6.54 upbm affinity estimate (log intensity, higher = more binding, comparable within an allelic series). Also, the binding signal with PROP1 [8] is 6.42 upbm affinity estimate (log intensity, higher = more binding, comparable within an allelic series); with ALX3 [15], 7.45 upbm affinity estimate (log intensity, higher = more binding, comparable within an allelic series); with HESX1 [9], 6.38 upbm affinity estimate (log intensity, higher = more binding, comparable within an allelic series); with ALX3 [16] it was 7.59 upbm affinity estimate (log intensity, higher = more binding, comparable within an allelic series); with PROP1 [22], 6 upbm affinity estimate (log intensity, higher = more binding, comparable within an allelic series); in the test with HESX1 [11], 6.45 upbm affinity estimate (log intensity, higher = more binding, comparable within an allelic series). Moreover, in the test with ALX3 [17], the binding signal was 7.71 upbm affinity estimate (log intensity, higher = more binding, comparable within an allelic series).
Take GAAGGAGC: the binding signal with HESX1 [1] was 6.42 upbm affinity estimate (log intensity, higher = more binding, comparable within an allelic series); with HESX1 [2], 6.37 upbm affinity estimate (log intensity, higher = more binding, comparable within an allelic series); in the test with PROP1 [21], 6.66 upbm affinity estimate (log intensity, higher = more binding, comparable within an allelic series); with HESX1 [7], 6.46 upbm affinity estimate (log intensity, higher = more binding, comparable within an allelic series); in the test with PROP1 [8], 6.54 upbm affinity estimate (log intensity, higher = more binding, comparable within an allelic series); with HESX1 [9], 6.42 upbm affinity estimate (log intensity, higher = more binding, comparable within an allelic series). In addition, the binding signal in the test with PROP1 [22] was 6.62 upbm affinity estimate (log intensity, higher = more binding, comparable within an allelic series); with HESX1 [11] it was 6.55 upbm affinity estimate (log intensity, higher = more binding, comparable within an allelic series).
In the case of AGTTCAGC, the binding signal is 6.57 upbm affinity estimate (log intensity, higher = more binding, comparable within an allelic series) with HESX1 [1]; 6.45 upbm affinity estimate (log intensity, higher = more binding, comparable within an allelic series) in the test with HESX1 [2]; 6.48 upbm affinity estimate (log intensity, higher = more binding, comparable within an allelic series) with HESX1 [7]; 6.48 upbm affinity estimate (log intensity, higher = more binding, comparable within an allelic series) in the test with HESX1 [9]; 6.59 upbm affinity estimate (log intensity, higher = more binding, comparable within an allelic series) with HESX1 [11].
